Screening data (PubChem BioAssay)
The list is not random: actives were taken first. Their share in the collection is about 12%.
WT yeast gro inh = growth inhibition of WT yeast, mitochondrial fusion screen | mitochondrial fusion phenotypic screen, WT strain | inhibition, % at 10 µM | 190,000 compounds, 2.1% hits | AID 1362; in the data active = inhibition above about 58%; tested in S. cerevisiae
L major viab = inhibitors of Leishmania major promastigote growth; inhibition, % at 10 µM; 200,000 compounds, 9% hits; Leishmania major promastigotes, resazurin fluorescence viability; in the data active = inhibition above about 50%;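 note: promastigotes grown with compound for 44 hours at 28 °C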
KCC2 mod = KCC2 (human) Cl- transport modulation; AID 1456; 190,000 compounds, 2.2% hits; B-score of Tl+ flux slope (higher = more flux/activation; lower = inhibition) at 10 µM; Q9H2X9; KCC2 cells, thallium flux FluoZin-2 fluorescence;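 active = thallium flux slope and its plate-corrected score both differing from the plate sample mean at a set confidence after two filtering rounds, in either direction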;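 note: slope of fluorescence scaled to starting intensity during 10 to 20 s after thallium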
ROMK mod = human ROMK K+ channel modulation, primary screen; 130,000 compounds, 2% hits; B-score at 10 µM; Tet-inducible ROMK, thallium flux fluorescence; actives lie on both sides; P48048; AID 1918;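 active = signal ratio slope over the read window, or its plate-corrected B-score, at least 3 SD from the plate mean, either direction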;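 note: B-score of the F/F0 ratio slope over 7 to 12 s after thallium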
Insulin prom inh = TRM-6 insulin promoter activity inhibition. TRM-6 cells (human fetal islet line), insulin promoter-eGFP reporter, imaging; reporter expression induced with tamoxifen. inhibition, % at 2 µM. 130,000 compounds, 0.9% hits. AID 1273;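 active = inhibition above the mean plus 3 SD, with well images judged a real hit on visual review, cut at about 60% in these data, passing the limit was not always enough; inconclusive = inhibition over the cutoff but images rejected on review; inactive = inhibition not above the cutoff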
Ins promoter up = MIN6 insulin promoter up-regulation | 190,000 compounds, 0.3% hits | z-score at 5 µM | AID 1625 | MIN6 insulin promoter-GFP reporter, high-content imaging; active compounds read high;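 active = z-score above 3 at 5 µM with at least 500 cells counted in the well; inconclusive = wells under 500 cells, flagged as cytotoxic or low count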
ROMK retest = retested hit modulating human ROMK potassium channel. shares compounds with ROMK mod. ROMK thallium flux, fluorescence ratio; active compounds read low. normalized thallium flux (F/F0 slope) at 10 µM. 3,000 compounds, 54% hits. AID 1917;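 active = Flux at 10 µM at least 3 SD below or above vehicle control mean in one or both replicates; inconclusive = no clear call, values can overlap the other calls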
Large screens that a line does not name were inactive (follow-up assays come after a bar, where shown).

CCCCOc1ccc(Br)cc1CSC(=N)N	L major viab 99, ROMK mod -4, Ins promoter up inconclusive | ROMK retest 0.057
Cc1ccc(NC(=O)c2cc(S(=O)(=O)N3CCOCC3)c(Br)s2)cc1	none (no result: ROMK mod) | ROMK retest inactive
CC1=C(C#N)c2nc(N)c(C#N)c(C)c2/C1=C\c1ccc(C)cc1	L major viab 100 (no result: ROMK mod) | ROMK retest 0.043
COc1cccc(-c2nn(C)c3sc(C(=O)NCc4ccco4)cc23)c1	none (no result: ROMK mod)
COc1ccc(/C=C/C2=NN(Cc3ccccc3)C(=O)CC2)cc1	none (no result: KCC2 mod)
CCCN1Cc2cccc(C(=O)N3CCN(c4cc(Cl)ccc4C)CC3)c2C1=O	L major viab 97 (no result: ROMK mod, Insulin prom inh) | ROMK retest inconclusive
COC(=O)C1CCN(c2cnccn2)CC1	none (no result: KCC2 mod, ROMK mod, Insulin prom inh) | ROMK retest inactive
CC(=O)c1c(C)c2c(n1CCN(C)C)CCCC2	ROMK mod 3.47 (no result: KCC2 mod) | ROMK retest inactive
CC(=C\c1ccccc1)/C=C1/SC(=S)N(C(C(=O)O)C(C)C)C1=O (stereo not given)	none (no result: KCC2 mod, ROMK mod, Insulin prom inh) | ROMK retest inactive
O=[N+]([O-])c1cc(/C=N/O)ccc1N1CCCC1	ROMK mod -3.37 | ROMK retest inconclusive
O=Cc1s/c(=N\S(=O)(=O)c2ccccc2)n(CCCCl)c1Cl	ROMK mod -6.13 (no result: Insulin prom inh) | ROMK retest 0.0426
COc1cccc(NC(=O)c2cccc(C)c2[N+](=O)[O-])c1	ROMK mod 4.3 (no result: Insulin prom inh) | ROMK retest inactive
COc1cccc(C2CC(C(F)(F)F)n3nc(C(=O)Nc4c(C)n(C)n(-c5ccccc5)c4=O)cc3N2)c1 (stereo not given)	none (no result: Insulin prom inh)
Cc1cc(C)n2nc(C(=O)Nc3cccc(S(=O)(=O)N4CCCC4)c3)nc2n1	none (no result: WT yeast gro inh, L major viab, ROMK mod, Insulin prom inh)
COc1ccc(C=O)cc1COc1c(F)c(F)cc(F)c1F	L major viab 99.2, ROMK mod 3.92 (no result: Ins promoter up) | ROMK retest inactive
Cc1ccccc1-c1nc(S(=O)(=O)c2ccc(Cl)cc2)c(NCCN2CCOCC2)o1	none (no result: WT yeast gro inh, ROMK mod)
Cc1ccc(C2=NOC(=O)/C2=C\c2ccc(C)o2)cc1	ROMK mod -3.7 (no result: WT yeast gro inh, L major viab, Insulin prom inh) | ROMK retest 0.039
CC(=O)NC(Cc1ccc(C)cc1)C(=O)NC1CCN(C(=O)c2ccc([N+](=O)[O-])cc2)CC1 (stereo not given)	none (no result: Insulin prom inh)
CCc1ccc(/C=C2\Oc3c(ccc(O)c3CN3CCN(CCO)CC3)C2=O)cc1	none (no result: WT yeast gro inh, L major viab, ROMK mod, Insulin prom inh) | ROMK retest 0.049
COCc1cc(C)nc(OCC(=O)N/N=C/c2ccc(-c3cccc([N+](=O)[O-])c3)o2)c1C#N	none (no result: Insulin prom inh)
Cc1ccc(C(=O)O/N=C/C2=C(Cl)c3ccccc3CC2)cc1	none (no result: ROMK mod, Ins promoter up)
CCOC(=O)c1c(C)n(-c2ccccc2)c2ccc(O)c(CN(C)C)c12	L major viab 94.3, ROMK mod -1.8 (no result: Insulin prom inh) | ROMK retest inconclusive
CS(=O)(=O)N(CC(=O)NC1CCCCC1)Cc1ccc(Cl)cc1	none (no result: KCC2 mod)
COc1ccc(CCNC(=O)Cn2cnc3ccccc3c2=O)cc1OC	none
O=C(O)CC1CCS(=O)(=O)C1 (stereo not given)	none (no result: ROMK mod)
Cc1cc(C)cc(NC(=O)N2CCCC2C(=O)Nc2ccc(-n3cnnn3)c(C)c2)c1 (stereo not given)	none (no result: ROMK mod) | ROMK retest inactive
COc1ccc(C=O)cc1Cn1ccnc1C	ROMK mod -7.22 (no result: Insulin prom inh) | ROMK retest inactive
COc1ccc(CN(C2CCCCC2C)S(=O)(=O)c2ccc(S(=O)(=O)N(C)C)cc2)cc1OC (stereo not given)	none (no result: ROMK mod) | ROMK retest inactive
CSc1nnc(-c2cccc(NC(=O)c3ccccc3)c2)n1C	none (no result: WT yeast gro inh, L major viab, ROMK mod, Insulin prom inh)
C#CCOCCOCCOCCNc1nc(N2CCN(C(=O)[C@H]([C@@H](C)O)n3cc(CCCCN)nn3)CC2)nc(N2CCN(C(=O)[C@H](Cc3ccc(O)cc3)n3cc(CCO)nn3)CC2)n1	ROMK mod 2 | ROMK retest inactive
O=C(NC1CCCCCC1)c1cc(S(=O)(=O)N2CCCCC2)ccc1N1CCOCC1	ROMK mod -3.2 | ROMK retest 0.061
COc1ccc(NC(=O)c2cc(-c3cccc(OC)c3)on2)cc1	ROMK mod -4.4 | ROMK retest inactive
CCOc1cccc2cc(C(=O)N3CCc4ccccc43)c(=O)oc12	none (no result: ROMK mod, Ins promoter up)
Clc1ccc(CN2CCC(c3nc4ccc(Cl)cc4[nH]3)CC2)cc1	L major viab 99.3 (no result: KCC2 mod, ROMK mod) | ROMK retest 0.0632
CSc1nc(N)nc(N(C)C)n1	none (no result: WT yeast gro inh, L major viab, ROMK mod, Insulin prom inh)
CC(=O)NC(CC(=O)NCCN1C(=O)S/C(=C\c2ccccc2)C1=O)c1ccccc1 (stereo not given)	none (no result: WT yeast gro inh, L major viab, ROMK mod, Insulin prom inh)
COc1ccccc1CNC(=O)c1ccccc1N	none (no result: ROMK mod)
COc1ccc(C2CC(=O)C3=C(C2)Nc2ccccc2N(C(=O)CCC(=O)O)C3c2ccc(F)cc2)cc1OC (stereo not given)	none (no result: WT yeast gro inh, L major viab, ROMK mod, Insulin prom inh)
Cc1ccc(S(=O)(=O)/N=C2/NC(=O)/C(=C/c3ccccc3)S2)cc1	ROMK mod -4.6 (no result: Ins promoter up) | ROMK retest 0.051
O=C(Nc1ccc(N2CCN(c3ncccc3C(F)(F)F)CC2)nc1)c1cccs1	none (no result: WT yeast gro inh, L major viab, ROMK mod, Insulin prom inh) | ROMK retest inactive
Cn1c(=O)c2c(ncn2Cc2ccc(Cl)c(Cl)c2)n(C)c1=O	ROMK mod -2.12 (no result: Ins promoter up) | ROMK retest inconclusive
